A number with no mark means an inactive call. Activity calls are given as the source filed them. Cut-off read from the data, not from the text of the source: active = inhibition above about 55%; inactive = the rest.
tested on: SARS coronavirus 3C-like protease (3CLpro, nsp5); assay: blockers of SARS 3CLpro activity – biochemical, fluorescence, set 2, late-stage follow-up (AID 488984); details: recombinant 3CLpro, fluorogenic peptide cleavage; at 100 µM; active compounds read high

SMILES | inhibition
CC(C)c1ccc(N(C(=O)c2n[nH]c3ccccc23)C(C(=O)NC(C)(C)C)c2cccnc2)cc1 (stereo not given) | 13.2%
CC(C)(C)NC(=O)C(c1cccnc1)N(C(=O)c1ccco1)C1CC1 (stereo not given) | -1.64%
CC(C)(C)NC(=O)C(c1cccnc1)N(C(=O)Cc1cccc2ccccc12)c1ccc(OCF)cc1 (stereo not given) | 3.12%
CC(C)(C)NC(=O)C(c1cccnc1)N(C(=O)Cc1cccnc1)c1ccc(F)cc1 (stereo not given) | 5.7%
CC(C)(C)NC(=O)C(c1ccsc1)N(C(=O)Cc1c[nH]c2ccccc12)c1ccc(C(C)(C)C)cc1 (stereo not given) | 26.3%
CC(C)C(=O)Nc1ccc(N(C(=O)Cn2nnc3ccccc32)C(C(=O)NC(C)(C)C)c2ccsc2)cc1 (stereo not given) | 96.7% (active)
CCC(=O)Nc1ccc(N(C(=O)Cn2cnc3ccccc32)C(C(=O)NC(C)(C)C)c2ccsc2)cc1 (stereo not given) | 61.1% (active)
CC(C)(C)NC(=O)C(c1ccsc1)N(C(=O)Cc1cccc2ccccc12)C1CC1 (stereo not given) | 16.5%
CC(C)(C)NC(=O)C(c1cccnc1)N(C(=O)c1ccc(C#N)cc1)c1ccc(F)cc1 (stereo not given) | -13.5%
CC(C)(C)NC(=O)C(c1cccnc1)N(C(=O)c1ccco1)c1ccc(C(C)(C)C)cc1 (stereo not given) | 102% (active)
CC(C)(C)NC(=O)C(c1ccsc1)N(C(=O)c1ccc(C(F)(F)F)nc1)c1ccc(C(C)(C)C)cc1 (stereo not given) | 19.7%
CC(C)(C)NC(=O)C(c1ccsc1)N(C(=O)Cc1cccc2ccccc12)c1ccc(C(C)(C)C)cc1 (stereo not given) | 22.3%
CC(C)(C)NC(=O)C(c1ccsc1)N(C(=O)c1cccc2c1CCCC2)C1CC1 (stereo not given) | 34.6%
CC(=O)Nc1ccc(N(C(=O)Cn2cnc3ccccc32)C(C(=O)NC(C)(C)C)c2ccsc2)cc1 (stereo not given) | 2.63%
CC(C)c1ccc(N(C(=O)c2ccco2)C(C(=O)NC(C)(C)C)c2ccsc2)cc1 (stereo not given) | 6.57%
CC(C)(C)NC(=O)C(c1ccsc1)N(C(=O)c1cccc2c1CCCC2)c1ccc(C(C)(C)C)cc1 (stereo not given) | 12.9%
CC(C)(C)NC(=O)C(c1cccnc1)N(C(=O)c1ccc(C(F)(F)F)nc1)c1ccc(F)cc1 (stereo not given) | 10.5%
CC(C)(C)NC(=O)C(c1cccnc1)N(C(=O)c1n[nH]c2ccccc12)C1CC1 (stereo not given) | 9.27%

SMILES | inhibition
CC(C)(C)NC(=O)C(c1ccsc1)N(C(=O)c1ccc(C#N)cc1)C1CC1 (stereo not given) | 11.2%
Cc1nccn1CC(=O)N(c1ccc(N)cc1)C(C(=O)NC(C)(C)C)c1ccsc1 (stereo not given) | 6.79%
CC(C)c1ccc(N(C(=O)Cc2cccnc2)C(C(=O)NC(C)(C)C)c2ccsc2)cc1 (stereo not given) | 7.95%
CC(C)(C)NC(=O)C(c1ccsc1)N(C(=O)Cc1cccnc1)c1ccc(C(C)(C)C)cc1 (stereo not given) | 37.4%
CC(C)(C)NC(=O)C(c1ccsc1)N(C(=O)Cc1cccnc1)C1CC1 (stereo not given) | 25.9%
CC(C)(C)NC(=O)C(c1ccsc1)N(C(=O)Cc1cccnc1)c1ccc(OCF)cc1 (stereo not given) | 56.1% (active)
CC(=O)Nc1ccc(N(C(=O)Cn2c(C)nc3ccccc32)C(C(=O)NC(C)(C)C)c2ccsc2)cc1 (stereo not given) | 2.27%
CC(C)(C)NC(=O)C(c1ccsc1)N(C(=O)c1ccc(C#N)cc1)c1ccc(C(C)(C)C)cc1 (stereo not given) | 22.7%
CC(C)(C)NC(=O)C(c1ccsc1)N(C(=O)c1n[nH]c2ccccc12)c1ccc(F)cc1 (stereo not given) | 15.3%
CC(C)(C)NC(=O)C(c1ccsc1)N(C(=O)Cc1cccc2ccccc12)c1ccc(F)cc1 (stereo not given) | 19.2%
CC(C)(C)NC(=O)C(c1ccsc1)N(C(=O)Cc1c[nH]c2ccccc12)C1CC1 (stereo not given) | 48.4%
CC(C)(C)NC(=O)C(c1cccnc1)N(C(=O)Cc1cccc2ccccc12)c1ccc(F)cc1 (stereo not given) | -7.86%
CC(C)(C)NC(=O)C(c1cccnc1)N(C(=O)Cc1c[nH]c2ccccc12)c1ccc(OCF)cc1 (stereo not given) | 11.5%
CC(C)(C)NC(=O)C(c1ccsc1)N(C(=O)Cn1nnc2ccccc21)c1ccc(C(C)(C)C)cc1 (stereo not given) | 2.8%
CCC(=O)Nc1ccc(N(C(=O)Cn2c(C)nc3ccccc32)C(C(=O)NC(C)(C)C)c2ccsc2)cc1 (stereo not given) | 0.52%
Cc1nc2ccccc2n1CC(=O)N(c1ccc(C(C)(C)C)cc1)C(C(=O)NC(C)(C)C)c1ccsc1 (stereo not given) | 2.02%
CC(C)(C)NC(=O)C(c1ccsc1)N(C(=O)c1n[nH]c2ccccc12)C1CC1 (stereo not given) | 13%

— PubChem BioAssay AID488984 (The Scripps Research Institute Molecular Screening Center, 2010)
